# Source: PubChem BioAssay AID652054 (National Center for Advancing Translational Sciences (NCATS), 2013)
# Screen size: about 360,000 compounds; about 9,100 (2.5%) were called active. Inconclusive results (about 4%) are left out. The list comes from a sample in which actives are over-represented; it also holds similar structures and randomly drawn compounds. Values without a mark were called inactive. No stated cut-off is given here; in the data, active means max response below about -50%; inconclusive means no clear call, values can overlap the other calls; inactive means above that.
# Biological target: D(3) dopamine receptor (Homo sapiens) (UniProt P35462)
# Sequence (P35462 whole entry, looked up): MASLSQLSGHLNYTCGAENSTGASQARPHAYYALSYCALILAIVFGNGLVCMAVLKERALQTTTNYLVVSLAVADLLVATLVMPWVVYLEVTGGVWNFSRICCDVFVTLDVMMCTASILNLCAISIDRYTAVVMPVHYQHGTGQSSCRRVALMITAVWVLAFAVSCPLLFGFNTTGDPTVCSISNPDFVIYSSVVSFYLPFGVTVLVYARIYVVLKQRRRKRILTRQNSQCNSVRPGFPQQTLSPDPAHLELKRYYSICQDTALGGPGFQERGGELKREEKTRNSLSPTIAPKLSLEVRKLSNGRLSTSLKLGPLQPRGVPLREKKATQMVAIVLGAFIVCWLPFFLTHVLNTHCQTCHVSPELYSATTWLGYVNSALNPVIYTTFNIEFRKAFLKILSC
# Assay: qHTS of D3 Dopamine Receptor Antagonist: qHTS
# Settings: D3R cells, DiscoveRx beta-arrestin luminescence, antagonist mode; hits give low values
# Procedure, shortened: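 Cells expressing the human receptor were seeded at 1500 cells/well, incubated overnight at 37 degrees C in 5% CO2, then exposed to library compounds with dopamine controls for 90 minutes at 37 degrees C before luminescent detection.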
# On the % scale 0 is the no-effect control and ±100 the full control effect.
row,Compound,"max response, negative = inhibition"
1,Cc1cc(C)c2nc(N(CCN(C)C)C(=O)/C=C/c3cccs3)sc2c1,-2.22%
2,Cc1cc(NC(=O)c2ccc(F)cc2)ccc1NC(=O)c1ccco1,-99.6% (active)
3,CCOC(=O)[C@]12CCC=C1N(Cc1ccccc1)C(=O)[C@H](CC(=O)N1CCCC1)C2,-17.7%
4,COC(=O)[C@@]12C[C@@H](CC(=O)NCCCCc3ccccc3)C(=O)N(Cc3ccccc3)C1=CCC(C)(C)C2,-9.89%
5,COc1ccc(S(=O)(=O)N2CCN(CC(=O)N3CCNC3=O)CC2)cc1OC,3.73%
6,COCCCn1cc(CN2CC(N(C)C)CS2(=O)=O)nn1 (stereo unspecified),-10.8%
7,O=C(CN1CCCCCC1)Nc1ccc(Br)cc1Br,-12.8%
8,CCCOc1ccc(F)cc1-c1cc(C(=O)Nc2ccc(F)c(Cl)c2)[nH]n1,-15.7%
9,Cc1cc(C)c(S(=O)(=O)NN=C2c3ccccc3[C@H]3Cc4csc[n+]4[C@@H]23)c(C)c1,8.56%
10,O=C(NCc1cccnc1)c1cc(C2CCCCN2C(=O)CCc2ccccc2)on1 (stereo unspecified),-10.2%
11,COc1ccc(-c2cnc3c(c2)C(=O)N([C@H](C)CO)C[C@@H](C)[C@H](CN(C)Cc2ccccc2)O3)cc1,14.3%
12,CCn1c(=O)cc(OCC(=O)NCCCN2CCN(c3cccc(Cl)c3)CC2)c2ccccc21,-69.4% (active)
13,COc1cccc(CC2(CO)CCCN(Cc3nc(-c4cccs4)oc3C)C2)c1 (stereo unspecified),-116% (active)
14,Cc1ccccc1S(=O)(=O)NC(=O)C1(C)CCN1C(=O)C1(c2ccc(Cl)cc2)CC1 (stereo unspecified),4.07%
15,O=C(c1ncn2c1c(=O)[nH]c1ccccc12)N1CCc2ccccc2C1,1.07%
16,CCN(CC)c1ccc(/C=N/Nc2nc(C)cc(C)n2)c(O)c1,-81.5% (active)
17,O=S1(=O)CC(N2CCN(CCO)CC2)CN1Cc1cn(Cc2cccc(Cl)c2)nn1 (stereo unspecified),-8.85%
18,CC1CN(CCCOc2ccccc2-c2ccccc2)CC(C)O1 (stereo unspecified),-29.6%
19,COc1cccc(C(O)Cc2nc3ccccc3n2C)c1OC (stereo unspecified),9.46%
20,CCc1nc2c(OCCOc3ccccc3)cccn2c1N(C)C(=O)c1cccs1,-19.8%
21,CCOc1ccc(CCNC(=O)COC(=O)c2ccc(C)c(S(=O)(=O)N3CCOCC3)c2)cc1OCC,-5.11%
22,COc1ccc2nc(-c3ccccn3)ccc2c1,-12.3%
23,O=C(CNC(=O)c1ccccc1)Oc1ccc([N+](=O)[O-])cc1,-54.6% (active)
24,COC(=O)Cc1c(O)ccn(Cc2cccc(C(F)(F)F)c2)c1=O,-71.6% (active)
25,CC(=O)Nc1ccc(NC(=O)COc2ccccc2C(=O)Nc2cccc(Cl)c2Cl)cc1,-0.418%
26,COc1cccc(-c2sc3ccc(OC)cc3c2-c2ccc(OCCN3CCCCC3)cc2)c1,-12.2%

row,Compound,"max response, negative = inhibition"
1,Cc1ccc(CN2CCN(Cc3cn(C)nc3-c3ccccc3)CC2CCO)o1 (stereo unspecified),3.14%
2,CN(CC(=O)NC1CCCCC1)S(=O)(=O)c1ccc(Br)s1,-7.06%
3,Clc1ccccc1-c1cc(COc2ccc3ccccc3c2)no1,-0.665%
4,C[C@@H]1CN([C@@H](C)CO)C(=O)CCCn2nncc2CO[C@@H]1CN(C)S(=O)(=O)c1ccc(-c2ccccc2)cc1,-4.97%
5,Cc1ccc([C@@H]2CC(=O)[C@@H]3CN(S(=O)(=O)c4ccc(C)cc4)[C@H](c4ccccc4F)C[C@@H]3N2S(=O)(=O)c2ccc(Cl)cc2)cc1,4.51%
6,CC(C)n1ncc2c(C(=O)N3CCN(Cc4cccs4)CC3)cc(C3CC3)nc21,-22.9%
7,CCCCCNC(=O)C1C(=O)Nc2ccccc2C(=O)N1C(C)(C)C (stereo unspecified),-19.2%
8,O=C(Nc1ccc(F)c([N+](=O)[O-])c1)C1CC(=O)N(Cc2ccccc2)C1 (stereo unspecified),16.3%
9,Cc1ccccc1N1CCN(S(=O)(=O)c2ccc3ccccc3c2)CC1,-28.5%
10,COCCNC(=O)C1C(=O)Nc2ccccc2C(=O)N1c1ccc2c(c1)OCCO2 (stereo unspecified),5.54%
11,COc1cc2c(cc1OC)CN(CC(=O)Nc1ccc(F)cc1)CC2,-16.8%
12,CS(=O)(=O)c1cccc(-c2ccc3nncn3c2)c1,-15.7%
13,Nc1cc(OC(=O)c2ccccc2Br)nn1S(=O)(=O)c1ccccc1,-73.2% (active)
14,OCCC1CN(Cc2cccc(OC3CCCC3)c2)CCN1Cc1ccsc1 (stereo unspecified),-81.9% (active)
15,CCc1nc2ccc(C(=O)Nc3cc(-c4ccccc4)ccc3OC)cn2c1N(CC)CC(=O)N(C)C,-16.4%
16,Cc1cccc(N(CC(O)CN(C)C)S(=O)(=O)c2ccccc2)c1 (stereo unspecified),0.407%
17,CCN(CC)CCNC(=O)c1cc(S(C)(=O)=O)ccc1OC,-60.5% (active)
18,O=C(CN1CCc2cc3c(cc2C1)OCCCO3)Nc1ccccc1,-19.3%
19,CC(C)c1ccc(OCC(O)CN2CCN(c3ccccn3)CC2)cc1 (stereo unspecified),-29.5%
20,CC1(C(=O)NS(=O)(=O)c2cccc(OC(F)F)c2)CCN1C(=O)COc1ccc(Cl)cc1 (stereo unspecified),0%
21,CCc1nc2c(OCc3cccc(OC)c3)cccn2c1N(C)C(=O)C(C)C,10.3%
22,CC(C)Cc1nc(N2CCOCC2)c(C#N)c2c1CCC2,36.7%
23,COc1ccc(S(=O)(=O)N2CCOCC2)c(C)c1C,-69.1% (active)
24,Cc1cccc(C)c1NC(=O)c1ccc(CN2CCc3ccccc3C2)cc1,-84.7% (active)
25,Cc1cc(O)ccc1-c1cc(C(=O)NCc2cc(C(F)(F)F)cc(C(F)(F)F)c2)[nH]n1,-17.9%
